This is an account of results in article PMC4336329 (PLoS ONE, 2015).

About 14,000 (4.5%) of roughly 310,000 compounds showed an effect of 50% or more. Effects have a minus sign here. Only a selection was taken, and strong results are over-represented in it overall.
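Further: peak tail current of the secondary pulse compared with the same well before compound.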

For the experiment, the target named is human ether-à-go-go-related gene (hERG) potassium channel (human, UniProt Q12809). Put plainly: primary screen, population patch clamp on CHO cells stably expressing hERG; higher = less effect of the substance.
Sequence of human ether-à-go-go-related gene (hERG) potassium channel (Q12809 whole entry, looked up): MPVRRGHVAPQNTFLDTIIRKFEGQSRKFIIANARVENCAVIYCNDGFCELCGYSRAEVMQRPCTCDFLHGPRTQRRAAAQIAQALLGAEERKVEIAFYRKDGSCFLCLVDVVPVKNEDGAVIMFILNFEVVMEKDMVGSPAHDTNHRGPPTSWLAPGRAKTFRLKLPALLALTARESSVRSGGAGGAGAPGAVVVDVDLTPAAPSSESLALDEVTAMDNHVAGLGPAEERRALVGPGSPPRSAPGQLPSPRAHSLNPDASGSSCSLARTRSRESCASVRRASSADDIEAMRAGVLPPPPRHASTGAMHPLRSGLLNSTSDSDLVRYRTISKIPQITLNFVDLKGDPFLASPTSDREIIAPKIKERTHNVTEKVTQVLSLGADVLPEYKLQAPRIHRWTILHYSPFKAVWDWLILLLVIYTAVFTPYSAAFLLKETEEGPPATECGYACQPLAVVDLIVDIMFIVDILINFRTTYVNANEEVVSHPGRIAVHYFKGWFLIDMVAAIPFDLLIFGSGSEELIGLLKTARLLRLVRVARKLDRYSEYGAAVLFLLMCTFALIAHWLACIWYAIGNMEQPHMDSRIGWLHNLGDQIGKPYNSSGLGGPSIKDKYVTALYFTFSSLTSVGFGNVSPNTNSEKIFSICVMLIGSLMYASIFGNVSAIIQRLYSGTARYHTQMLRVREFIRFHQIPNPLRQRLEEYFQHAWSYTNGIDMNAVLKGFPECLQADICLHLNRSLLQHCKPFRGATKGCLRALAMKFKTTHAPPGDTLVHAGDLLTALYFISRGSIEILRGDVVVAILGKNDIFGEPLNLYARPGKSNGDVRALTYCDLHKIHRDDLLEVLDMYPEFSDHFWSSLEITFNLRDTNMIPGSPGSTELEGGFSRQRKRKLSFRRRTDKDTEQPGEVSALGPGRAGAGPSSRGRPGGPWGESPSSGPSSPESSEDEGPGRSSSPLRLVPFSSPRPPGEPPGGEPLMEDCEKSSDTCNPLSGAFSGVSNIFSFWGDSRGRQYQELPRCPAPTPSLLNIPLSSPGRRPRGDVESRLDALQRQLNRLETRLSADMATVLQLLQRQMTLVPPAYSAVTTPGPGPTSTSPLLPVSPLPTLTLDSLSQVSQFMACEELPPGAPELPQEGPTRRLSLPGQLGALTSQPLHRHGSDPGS
As to `CSc1cccc(CN2CCN(CCC(C)C)C(CCO)C2)c1` (stereo not drawn), the “hERG current change (%, negative = inhibition) at 10uM” value was -33.2%.
The figure for `COc1cc2c(cc1OC)CN(C(=O)c1cc(Cl)nc(Cl)c1)CC2` is 12.1%; for `O=C(CSc1ccc(Br)cc1)N1CCN(C(=O)c2ccco2)CC1` it is -62.4%; for `CC1CCN(S(=O)(=O)c2ccccc2)CC1` it is -3.32%.
For `CCc1ccccc1NC(=O)COc1cccc(-n2cnnn2)c1` the value was -8.5%; for `CN1CCCC(C(O)(c2ccccc2)c2ccccc2)C1` (stereo not drawn), 16.3%.
For `Cc1nc2c3ccccc3nc(NNC(=O)CCC(=O)N3CCN(c4ccccc4)CC3)n2n1` the value was -28.5%.
As for `O=C(CSc1ccccc1)NCC1(N2CCCCC2)CCCCC1`, the “hERG current change (%, negative = inhibition) at 10uM” value is recorded as -0.798%.
The figure for `COc1ccc(C2C(CN3CCOCC3)C(=O)N2c2ccccc2)cc1` (stereo not drawn) is 9.52%; for `O=C(/C=C/c1ccccc1)N(Cc1ccc(Cl)cc1)C1CCS(=O)(=O)C1` (stereo not drawn) it is -30.6%.
As for `CN1CCC(NC(=O)c2cc(-c3cccc(Br)c3)nc3ccccc23)CC1`, the “hERG current change (%, negative = inhibition) at 10uM” value is listed as -69.7%.
Regarding `CCn1c(SCC(=O)Nc2ccccc2)nnc1-c1cccs1`, the “hERG current change (%, negative = inhibition) at 10uM” value is recorded as -70.8%.
The figure for `CCOC(=O)c1c(C)n(CC(O)CN2CCOCC2)c2cc(Br)c(OC)cc12.Cl` (stereo not drawn) is -24%; for `C=CCNC(=O)C1CC2Cn3c(nc4cc5ccccc5cc43)C2N1C` (stereo not drawn) it is -16.2%; for `O=C(O)C1=CC[C@@H](c2ccc(Cl)cc2)N(S(=O)(=O)c2ccc(Cl)cc2)[C@H]1c1cccc(Cl)c1` it is 25.9%.
For `COc1ccc(CNc2nc3ccccc3n2C)c(OC)c1` the value was -25%.
The figure for `CN1C(=O)/C(=C/c2ccc(C(F)(F)F)cc2)Sc2ccc(C(=O)N3CCN(c4ccccn4)CC3)cc21` is 5.11%.
Regarding `CCOc1ccc(NC(=O)CN(C)C(=O)c2ccccc2Cc2ccccc2)cc1OCC`, the “hERG current change (%, negative = inhibition) at 10uM” value was -14%.
In the case of `COc1ccc(C(=O)N/C(=C\c2ccco2)C(=O)NCc2cccnc2)cc1`, the “hERG current change (%, negative = inhibition) at 10uM” value was -66.7%.
For `C=CCN1CC(c2nc3ccccc3n2Cc2cccc3ccccc23)CC1=O` (stereo not drawn) the value was -24.2%; for `Cc1ccc(-n2c(SCC(=O)NCCC3=CCCCC3)nc3n[nH]c(C)c3c2=N)cc1Cl`, -9.38%; for `COc1ccc(COc2cc(-c3cccc(OC)c3)nc3ccc(NC(=O)C(C)C)cc23)cc1`, 3.04%.
Regarding `O=C(COc1ccc(Cl)cc1)Nc1ccc(N2CCN(C(=O)c3ccco3)CC2)cc1`, the “hERG current change (%, negative = inhibition) at 10uM” value is on record as -21.1%.
Take `O=C(COc1ccccc1)NC1CCN(Cc2ccccc2)CC1`: the “hERG current change (%, negative = inhibition) at 10uM” value is on record as -50.4%.
For `COc1cc(C)c(CNc2ccc(OC)c(OC)c2)cc1C` the value was 7.7%.
The figure for `CN(CCOc1ccccc1)C(=O)C1CCC(=O)N(CCc2ccc(Cl)cc2)C1` (stereo not drawn) is -84.9%; for `CCCCCCn1c(SCCOC)nc2c1c(=O)[nH]c(=O)n2C` it is -59.8%; for `CC(C)C1OC2(C)OC(=N)C1(C#N)C(C#N)(C#N)C2c1ccccc1` (stereo not drawn) it is 2.05%.
As to `O=C(NCCOc1ccccc1)c1cc2ccccc2o1`, the “hERG current change (%, negative = inhibition) at 10uM” value was found to be -2.6%.
For `CCOC(=O)c1ccc2[nH]c3c(c2c1)CCCC3` the value was -19.2%.
For `C=C(C)c1cccc(C(C)(C)NC(=O)NCC2CCCO2)c1` (stereo not drawn) the value was 3.74%; for `c1ccc(Oc2nnc(-c3cccs3)c3ccccc23)cc1`, -5.87%; for `CC(=O)Nc1ccc2nc(CN3CCC(CO)(CCc4ccccc4)CC3)ccc2c1`, -68.2%.
The figure for `CCOC(=O)C1(Cc2ccccc2)CCN(Cc2cc(=O)c3ccccc3[nH]2)CC1` is 13.5%.
For the compound `O=C1CCCCC1Oc1ccc2ccc(=O)oc2c1` (stereo not drawn), the “hERG current change (%, negative = inhibition) at 10uM” value was 19.6%.
For `COc1ccc(C2CC(=O)C3=C(C2)Nc2ccccc2N(C(C)=O)C3c2ccco2)cc1` (stereo not drawn) the value was -35.8%; for `Cc1ccc(NC(=S)N(CCCN2CCCC2)Cc2cccn2Cc2ccc(Cl)cc2)cc1Cl`, 6.99%; for `O=C(CNS(=O)(=O)c1ccc(Cl)cc1)NNC(=O)c1cccnc1`, 20.7%.
For the compound `CCN(CC(=O)Nc1ccc(NC(C)=O)cc1)C(=O)CCCSc1nc2ccccc2[nH]1`, the “hERG current change (%, negative = inhibition) at 10uM” value amounted to -0.716%.
For `CCOP(=S)(OCC)SCC(=O)NC(C(=O)O)C(C)C` (stereo not drawn), the “hERG current change (%, negative = inhibition) at 10uM” value turned out to be 7.13%.
For `CC(OC(=O)c1cccs1)C(=O)NC1CCCCC1C` (stereo not drawn) the value was -66.7%; for `CCOc1ccc(N/C(SCc2cccc([N+](=O)[O-])c2)=C(/C#N)C(N)=O)cc1`, -59.1%.
For `Cc1oc(-c2cccs2)nc1CN1CCN(C(C)C)C(CCO)C1` (stereo not drawn) the value was 4.95%; for `CC(=O)OC1COC(N2CCc3cc([N+](=O)[O-])ccc32)C(OC(C)=O)C1OC(C)=O` (stereo not drawn), 2.87%; for `CCOC(=O)C1CCN(S(=O)(=O)c2ccc(OC)c(C(=O)N3CCCCCC3)c2)CC1`, -12.5%.
As to `Cc1ccc2[nH]c3c(Cl)ncnc3c2c1`, the “hERG current change (%, negative = inhibition) at 10uM” value is given as 5.18%.
The figure for `Cc1ccc2cc(CNCCc3ccccc3C)c(=O)[nH]c2c1` is -69.7%.
For `Cc1ccc(S(=O)(=O)NCCNC(C)c2ccc(Br)cc2)cc1` (stereo not drawn) the value was -42.5%; for `COc1ccc(C(C(=O)Nc2ccc(F)cc2)N(C(=O)Cn2nnc3ccccc32)C2CC2)cc1` (stereo not drawn), -45.6%.
For `OCCN(Cc1ccccc1)Cc1ccc(C(F)(F)F)cc1` the value was -3.33%; for `CCn1c(CCNC(=O)c2ccc(Cl)c(Cl)c2)nnc1SCCOc1ccc(OC)cc1`, -8.77%; for `COc1cc2cc(C(=O)N3CCN(Cc4ccc5c(c4)OCO5)CC3)c(=O)oc2cc1OC`, -0.572%.
Regarding `CCC(=O)N1CCN(c2ccc(Cl)cc2NC(=O)c2ccc([N+](=O)[O-])o2)CC1`, the “hERG current change (%, negative = inhibition) at 10uM” value is recorded as -21%.
Take `COC(=O)CSc1nnc(CNc2ccc(F)cc2)o1`: the “hERG current change (%, negative = inhibition) at 10uM” value is given as 14.5%.
For `O=C(CNC(=O)c1ccccc1)OCC(=O)c1ccc(Cl)s1` the value was 0.566%; for `Cc1ccc(C(=O)NCc2ccc(Cl)cc2)cc1S(=O)(=O)N1CCCCC1`, -0.995%; for `Cc1nc2nc(SCC(=O)N3CCC4(CC3)OCCO4)nn2c(C)c1Cc1ccccc1`, -24.9%.
The figure for `O=C1C(Cl)=C(Nc2ccccc2O)C(=O)N1c1ccccc1` is 0.891%; for `COc1ccc(NC(=O)c2c(NC(=O)CNCc3ccco3)sc3c2CCC3)cc1` it is 17.8%.
The figure for `O=C1CC(c2ccccc2)CC(O)=C1C=NCCN1CCN(Cc2ccccc2)CC1` (stereo not drawn) is -63.1%; for `COc1ccc(CN2CCC(N(CCc3ccccc3)Cc3ccccc3)CC2)c(OC)c1.O=C(O)C(=O)O` it is -74.5%.
For `COc1cc(CC(=O)OCC(=O)N2CC(C)CC(C)C2)cc(OC)c1OC` (stereo not drawn), the “hERG current change (%, negative = inhibition) at 10uM” value was 30.9%.
For `S=C1SCN(Cc2cccnc2)CN1Cc1ccccc1` the value was -54.7%; for `O=C(CSc1ccc2c(c1)OCCO2)NCCc1ccc(Cl)cc1Cl`, -8.94%; for `CCCc1nc(SCC(=O)Nc2cc(C)on2)c2c(=O)n(C)c(=O)n(C)c2n1`, -2.26%.
The figure for `CCC(CC)COC(=O)C(C#N)c1nc2ccccc2nc1N1CCN(CC)CC1` (stereo not drawn) is -72.7%; for `Cl.OC(COc1ccc(Cl)cc1Cl)CN1CCc2ccccc2C1` (stereo not drawn) it is -58.6%; for `CCN(CC)C(=O)C(=O)c1ccn(-c2c(C)csc2C(=O)OC)c1` it is -9.5%.
For the compound `COc1cc(OC)cc(C(=O)NC(=S)Nc2ccc3[nH]c(=O)[nH]c3c2)c1`, the “hERG current change (%, negative = inhibition) at 10uM” value was -27%.
For `CCCOc1ccc(Cn2c(C)nc([N+](=O)[O-])c2SCC(O)COC)cc1[N+](=O)[O-]` (stereo not drawn) the value was -66%; for `CCOc1ccccc1NC(=O)CCNS(=O)(=O)c1ccccc1`, 17.6%; for `CCN(CC)S(=O)(=O)c1ccc(S(=O)(=O)N(CC(=O)Nc2ccccc2)CC2CCCO2)cc1` (stereo not drawn), -18.6%.
For `COc1cccc(CNC(=O)Cc2c(C(=O)O)[nH]c3ccccc23)c1` the value was 8.83%; for `CNC(=O)c1ccc(-c2cc(C(F)(F)F)nn2C)s1`, 17.6%; for `O=C(Cn1ncc2c(=O)oc3ccccc3c21)N1CCN(C(=O)c2ccco2)CC1`, -73.6%.
Take `Cc1cc(Cl)ccc1NC(=S)NCCCN1CCCC1=O`: the “hERG current change (%, negative = inhibition) at 10uM” value is 7.99%.
For `O=C(CCc1ccccc1)Nc1ccc(S(=O)(=O)N2CCOCC2)cc1` the value was -28.1%.
For `CCCNCc1cc(Br)ccc1OCC(=O)NCCc1ccccc1` the value was -63.5%; for `Cl.Clc1ccc(COc2ccccc2CNCc2cccnc2)cc1`, -31.1%.
For `O=C(O)C(Cc1c[nH]c2ccccc12)N1C(=O)C2C3c4ccccc4C(c4ccccc43)[C@@H]2C1=O` (stereo partly drawn) the value was 18%; for `CC(NC(=O)c1cc([N+](=O)[O-])cc([N+](=O)[O-])c1)c1ccc(-n2ccnc2)cc1` (stereo not drawn), -73.5%.
Turning to `CC(C(=O)Nc1ccc(C#N)cc1)N(C)Cc1cccs1` (stereo not drawn), the “hERG current change (%, negative = inhibition) at 10uM” value is recorded as -56.7%.
The figure for `CSc1nnc(NC(=O)c2ccc(C)c(S(=O)(=O)N3CCOCC3)c2)s1` is 0.594%.
The figure for `COc1cccc(CN(C)CC(=O)NNC(=O)c2ccc(Cl)cc2)c1` is -12.5%; for `CC(C)Cc1nnc(NC(=O)C2CCN(C(=O)c3ccc(Cl)cc3)CC2)s1` it is -29.2%; for `Cc1cc(NC(=O)CN2C(=O)NC(c3ccccc3)(c3ccc(C)c(C)c3)C2=O)no1` (stereo not drawn) it is -48.5%.
The figure for `Cc1ccc(CNC(=O)C2CCCN(c3nc4ccccc4o3)C2)cc1` (stereo not drawn) is -1.06%.
Take `O=C(Nc1ccc(C(=O)N2CCN(c3ccc(F)cc3)CC2)cc1)C1=CSCCO1`: the “hERG current change (%, negative = inhibition) at 10uM” value is listed as -38.1%.
For `CCOc1ccc(C(C(=O)NC2CCCC2)N(CCCO)C(=O)c2ccc(-c3ccccc3)[nH]2)cc1` (stereo not drawn) the value was -61.6%; for `Cc1cc(C)nc(SCC(=O)NN)n1`, 21.1%.
